The source made the active and inactive calls. How the source made its calls: active means hit-call score of the fitted dose curve at least 0.9, where 1 is the maximum; inactive means score below 0.9.

For orientation: AC50 means the concentration giving half of the maximal activity seen.

The nature of experiment [1]: APR_HepG2_CellLoss_72hr: Apredica 72-hour HepG2 Assay for Cell Loss (AID 2282915). The note with it: high-content imaging. In outline: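 HepG2 cells exposed 72 h to compound at 0.39–200 uM (10 concentrations, duplicate) in 0.5% DMSO. Fixed with 3.7% formaldehyde and Hoechst 33342-stained. Imaged at 20x; nuclear count gives cell number, fitted bidirectionally versus DMSO.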

Experiment [2] in a line: APR_HepG2_P-H2AX_72hr: Apredica 72-hour HepG2 Assay for H2AX Phosphorylation (AID 2282916).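 Further: phospho-histone H2A.x immunostain intensity per cell marking DNA damage.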 The conditions noted are these: imaging, actives raise or lower the signal. In outline:
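Readout: phospho-H2A.x immunofluorescence (FITC secondary) plus Hoechst nuclear stain, high-content imaging at 20x, six fields/well. HepG2, 72 hr compound exposure, 0.39–200 uM, final DMSO 0.5% v/v. Gain or loss fitted relative to DMSO baseline.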

Experiment [3] is described as follows: APR_HepG2_MitoticArrest_72hr: Apredica 72-hour HepG2 Assay for Mitotic Arrest (AID 2282918). The conditions noted are these: high-content imaging, actives raise or lower the signal. In outline:
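Using high-content imaging of fixed HepG2 cells, phospho-histone H3 signal was measured following a 72 hr incubation with ten-point compound dilutions up to 200 uM. DMSO served as the negative control and baseline for bidirectional curve fitting.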

Experiment [4] can be described thus: APR_HepG2_MicrotubuleCSK_72hr: Apredica 72-hour HepG2 Assay for Microtubule CSK Stabilty (AID 2282919). The note with it: HepG2 microtubule cytoskeleton, high-content imaging, actives raise or lower the signal. In outline: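 HepG2, 72 hr cmpd exposure, 0.39–200 uM (10 pts, duplicate), 0.5% DMSO. 3.7% formaldehyde fix, 0.5% Triton perm, anti-alpha-tubulin/Cy5 plus Hoechst. HCS fluorescence intensity; bidirectional fit vs DMSO baseline; taxol as positive control.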

Experiment [5] is described as follows: APR_HepG2_P-H2AX_24hr: Apredica 24-hour HepG2 Assay for H2AX Phosphorylation (AID 2282920). The conditions noted are these: high-content imaging, actives raise or lower the signal. In outline:
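Human HepG2 liver cells, treated 24 hr with test chemicals (0.39–200 uM, final DMSO 0.5% v/v), are fixed and co-stained for phospho-H2A.x and c-Jun with Hoechst. Imaged intensity is fitted in both directions against DMSO controls.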

The nature of experiment [6]: APR_HepG2_StressKinase_72hr: Apredica 72-hour HepG2 Assay for Stress Kinase (AID 2282921). The conditions noted are these: HepG2 stress kinase (phospho-c-Jun) imaging, actives raise or lower the signal. In outline: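 Phospho-c-Jun immunofluorescence measured by high-content imaging at 20x, six fields per well; bidirectional curve fitting against DMSO as baseline. Dosing: 0.39–200 uM, 72 h, 0.5% DMSO final.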

Experiment [7] in a line: APR_HepG2_StressKinase_24hr: Apredica 24-hour HepG2 Assay for Stress Kinase (AID 2282922). The conditions noted are these: HepG2 stress kinase (phospho-c-Jun) imaging, actives raise or lower the signal. In outline: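 Read-out: phospho-c-Jun immunofluorescence (Cy3 secondary) quantified by high-content imaging at 20x, nuclei defined by Hoechst 33342. Human HepG2 liver cells dosed 24 hr, 0.39–200 uM, DMSO 0.5% v/v; gain or loss of signal fitted relative to DMSO.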

A short description of experiment [8]: APR_HepG2_MitoMass_72hr: Apredica 72-hour HepG2 Assay for Mitochondrial Mass (AID 2282924).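 Further: MitoTracker Red CMXRos stain intensity per cell imaged as mitochondrial mass.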 The conditions noted are these: high-content imaging, actives raise or lower the signal. In outline:
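Read-out: MitoTracker Red fluorescence intensity from automated imaging (20x, six fields per well) in human HepG2 liver cells. Dosing ran 72 hr, 0.39–200 uM, 0.5% DMSO; bidirectional curve fitting versus DMSO baseline.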

Experiment [9] can be described thus: ATG_CRE_CIS: Attagene CIS-FACTORIAL HepG2 Assay for human cAMP Responsive Element (CRE) binding protein 3 (AID 2282926). The conditions noted are these: HepG2 CRE cis-reporter, Attagene multiplexed mRNA; actives raise or lower the signal. In outline: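 Liver-derived HepG2, transfected with a CRE-containing reporter panel, exposed 24 h; transcript levels sized and quantified by capillary electrophoresis of labelled amplicons; signal changes either way referenced to vehicle.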

Experiment [10] has as its target CCAAT/enhancer-binding protein beta (Homo sapiens) (UniProt P17676). Kind of experiment: ATG_C_EBP_CIS: Attagene CIS-FACTORIAL HepG2 Assay for human CCAAT/Enhancer Binding Protein (C/EBP) beta (AID 2282927). The note with it: HepG2 Attagene cis-factorial transcription factor reporter; actives raise or lower the signal. In outline:
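HepG2 transiently transfected with multiplexed reporter units under cis-regulatory promoters reporting endogenous C/EBPb activity. After 24 h exposure, reporter mRNA assayed by RT-PCR, fluorescent labelling, HpaI digestion and capillary electrophoresis; bidirectional fitting versus DMSO.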

Experiment [11] can be described thus: ATG_CMV_CIS: Attagene CIS-FACTORIAL HepG2 Assay for human CMV (Internal Marker) (AID 2282928).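 Further: endpoint acts as a background internal control marker rather than a target.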 The note with it: HepG2 CMV promoter reporter, transcription factor profiling; actives raise or lower the signal. In outline: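 Bidirectional fits against DMSO are applied to reporter mRNA, read by RT-PCR with capillary electrophoresis, from HepG2 cells exposed 24 h. The endpoint serves as an internal CMV background marker within the cis-factorial reporter panel.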

A short description of experiment [12]: ATG_DR4_LXR_CIS: Attagene CIS-FACTORIAL HepG2 Assay for human Liver X Receptor (LXR), DR4 submotif (AID 2282929). The note with it: HepG2 Attagene DR4 cis-reporter, mRNA transcription; actives raise or lower the signal. In outline:
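HepG2, transient MRTU transfection, cis-element (DR4) promoter; 24 h compound exposure; total RNA → oligo(dT) RT → PCR → 6-FAM primer extension → HpaI cut → CE. Gain/loss vs DMSO, bidirectional fit.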

Experiment [13] addresses Aryl hydrocarbon receptor (Homo sapiens) (UniProt P35869). Kind of experiment: ATG_Ahr_CIS: Attagene CIS-FACTORIAL HepG2 Assay for human Aryl Hydrocarbon Receptor (Ahr) (AID 2282930). The note with it: HepG2 AhR cis-factorial reporter transcription; actives raise or lower the signal. In outline:
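HepG2 cells transiently transfected with cis-element-driven multiplexed reporter units; endogenous AhR activity read as reporter mRNA 24 h after dosing, via RT-PCR, 6-FAM labelling, HpaI digestion and capillary electrophoresis. Bidirectional fit relative to DMSO.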

Experiment [14] is described as follows: ATG_AP_1_CIS: Attagene CIS-FACTORIAL HepG2 Assay for human Activator Protein 1 (AP-1) (AID 2282931). The note with it: HepG2 Attagene cis-factorial AP-1 reporter mRNA; actives raise or lower the signal. In outline: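 Transient MRTU transfection of HepG2 → 24 h chemical treatment → RNA isolation, RT-PCR, 6-FAM labelling, HpaI digest → capillary electrophoresis. Fit: bidirectional, DMSO negative control.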

Experiment [15] can be described thus: ATG_BRE_CIS: Attagene CIS-FACTORIAL HepG2 Assay for human Bone Morphogenetic Protein (BMP) Response Element (BRE) (AID 2282933). The conditions noted are these: HepG2 BMP response element reporter, Attagene transcription factor profiling; actives raise or lower the signal. In outline: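 A HepG2 multiplex reporter system measured inducible reporter mRNA 24 h post-dosing. Detection: RT-PCR, 6-FAM primer extension, HpaI digestion, capillary electrophoresis. Activity fitted bidirectionally relative to DMSO.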

The target in experiment [16] is Retinoic acid receptor alpha (Homo sapiens) (UniProt P10276). Kind of experiment: ATG_DR5_RAR_CIS: Attagene CIS-FACTORIAL HepG2 Assay for human Retinoic Acid Receptor Alpha (RARE), DR5 submotif (AID 2282934).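 On AC50: reporter responds to endogenous RAR alpha beta and gamma in HepG2 not RARA alone.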 The conditions noted are these: HepG2 Attagene cis-factorial RARE DR5 reporter, mRNA; actives raise or lower the signal. In outline: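 HepG2 cells transiently transfected with multiplexed reporter units; DR5 cis-element drives reporter through endogenous transcription factors. After 24 h dosing, reporter mRNA quantified by RT-PCR, fluorescent labeling, HpaI digestion and capillary electrophoresis; bidirectional fitting versus DMSO.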
Chain of Retinoic acid receptor alpha (Homo sapiens) (P10276 whole entry, looked up): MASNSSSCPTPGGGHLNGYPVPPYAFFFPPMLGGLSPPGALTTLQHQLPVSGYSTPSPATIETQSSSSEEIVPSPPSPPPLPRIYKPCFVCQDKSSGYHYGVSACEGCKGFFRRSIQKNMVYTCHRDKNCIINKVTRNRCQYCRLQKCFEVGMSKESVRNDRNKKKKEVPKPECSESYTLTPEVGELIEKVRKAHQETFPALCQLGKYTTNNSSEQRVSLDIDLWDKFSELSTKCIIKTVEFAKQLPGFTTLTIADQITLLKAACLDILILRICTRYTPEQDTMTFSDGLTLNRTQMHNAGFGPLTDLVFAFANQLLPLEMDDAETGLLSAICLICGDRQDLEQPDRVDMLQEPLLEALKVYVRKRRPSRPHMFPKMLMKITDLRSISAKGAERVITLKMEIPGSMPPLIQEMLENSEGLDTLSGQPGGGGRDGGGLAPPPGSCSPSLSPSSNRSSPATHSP

The nature of experiment [17]: ATG_AP_2_CIS: Attagene CIS-FACTORIAL HepG2 Assay for human Activator Protein 2 (AP-2) (AID 2282932). The note with it: HepG2 AP-2 cis-reporter, Attagene transcription factor profiling; actives raise or lower the signal. In outline: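 Read-out: fluorescent reporter mRNA via RT-PCR and capillary electrophoresis, 24 h post-dose in transiently transfected HepG2. Endogenous factors drive cis-promoter reporters; gain or loss of signal fitted bidirectionally against DMSO.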

The nature of experiment [18]: APR_HepG2_p53Act_72hr: Apredica 72-hour HepG2 Assay for p53 Activation (AID 2282923).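 Further: average cellular p53 protein immunofluorescence intensity in HepG2 cells.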 The conditions noted are these: high-content imaging, actives raise or lower the signal. In outline: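 Readout: p53 immunofluorescence quantified by automated high-content imaging at 20x, six fields per well, nuclei located via Hoechst. Dosing ran 72 hr over ten concentrations from 0.39 to 200 uM; bidirectional curve fitting against DMSO baseline.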

Experiment [19] in a line: APR_HepG2_NuclearSize_72hr: Apredica 72-hour HepG2 Assay for Nuclear Size (AID 2282925). The note with it: high-content imaging, actives raise or lower the signal. In outline: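 Read-out: nuclear diameter from Hoechst 33342 images (ArrayScan, 20x, six fields/well), via cell-cycle image analysis. HepG2 were dosed 0.39–200 uM for 72 hr in 0.5% DMSO. Bidirectional fit relative to DMSO.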

Chain of CCAAT/enhancer-binding protein beta (Homo sapiens) (P17676 whole entry, looked up): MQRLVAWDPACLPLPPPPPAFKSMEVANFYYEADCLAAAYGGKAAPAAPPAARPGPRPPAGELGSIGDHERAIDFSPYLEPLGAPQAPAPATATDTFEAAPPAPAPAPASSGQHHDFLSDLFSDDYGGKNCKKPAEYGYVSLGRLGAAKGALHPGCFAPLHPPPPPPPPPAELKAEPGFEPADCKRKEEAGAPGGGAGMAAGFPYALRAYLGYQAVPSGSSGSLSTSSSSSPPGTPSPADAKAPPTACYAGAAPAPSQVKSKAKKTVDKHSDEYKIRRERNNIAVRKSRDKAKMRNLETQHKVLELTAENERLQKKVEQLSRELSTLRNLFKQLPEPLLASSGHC
Chain of Aryl hydrocarbon receptor (Homo sapiens) (P35869 whole entry, looked up): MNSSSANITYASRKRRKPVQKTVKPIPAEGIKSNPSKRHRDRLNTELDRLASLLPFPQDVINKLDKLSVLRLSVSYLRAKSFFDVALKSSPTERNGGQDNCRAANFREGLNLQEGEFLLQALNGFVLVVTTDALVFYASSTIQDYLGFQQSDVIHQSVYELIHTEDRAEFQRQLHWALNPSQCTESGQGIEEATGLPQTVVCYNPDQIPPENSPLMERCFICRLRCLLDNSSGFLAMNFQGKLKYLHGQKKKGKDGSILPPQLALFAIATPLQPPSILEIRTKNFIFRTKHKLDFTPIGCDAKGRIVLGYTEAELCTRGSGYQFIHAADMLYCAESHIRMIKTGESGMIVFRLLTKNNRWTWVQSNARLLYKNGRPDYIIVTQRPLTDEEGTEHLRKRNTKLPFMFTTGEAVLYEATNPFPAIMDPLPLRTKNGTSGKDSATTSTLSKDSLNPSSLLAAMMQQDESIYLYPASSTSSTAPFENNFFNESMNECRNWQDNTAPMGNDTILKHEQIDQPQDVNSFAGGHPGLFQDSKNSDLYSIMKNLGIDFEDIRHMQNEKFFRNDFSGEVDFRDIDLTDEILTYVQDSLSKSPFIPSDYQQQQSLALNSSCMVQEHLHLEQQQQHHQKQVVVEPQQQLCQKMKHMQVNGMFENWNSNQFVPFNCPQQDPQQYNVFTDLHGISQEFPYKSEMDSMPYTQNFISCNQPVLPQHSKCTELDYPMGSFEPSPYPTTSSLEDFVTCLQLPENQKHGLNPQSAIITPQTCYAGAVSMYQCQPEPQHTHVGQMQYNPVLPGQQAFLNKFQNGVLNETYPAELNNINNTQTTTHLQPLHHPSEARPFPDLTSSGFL

For the molecule `CCCC(=NOCC)C1=C(O)CC(CC(C)SCC)CC1=O` (stereo not drawn), the call in experiment [1], in experiment [2], in experiment [3], in [4], in experiment [5] and in experiment [6] was inactive. Further, the outcome in experiment [7], in experiment [8], in experiment [9], in experiment [10], in experiment [11] and in experiment [12] was inactive. Further, the outcome in [13], in experiment [14], in experiment [15] and in experiment [16] was inactive.

Take `CCOC(=O)C(C)OC(=O)c1cc(Oc2ccc(C(F)(F)F)cc2Cl)ccc1[N+](=O)[O-]` (stereo not drawn): the AC50 in [1] is 41 µM (active); in experiment [13], 14.7 µM (active); in experiment [15] it was 17.8 µM (active). In addition, the outcome in [2], in experiment [3], in experiment [5], in experiment [6], in experiment [8] and in experiment [9] was inactive. Moreover, the result in [10], in experiment [11], in experiment [12], in experiment [14], in [17] and in experiment [16] was inactive.

As to `Cc1cc(C)nc(Nc2ccccc2)n1`, the AC50 is 46.3 µM (active) in experiment [1]; 7.42 µM (active) in experiment [9]; 6.27 µM (active) in experiment [10]; 30.4 µM (active) in experiment [14]; 27 µM (active) in experiment [15]. Further, the molecule was called inactive in experiment [2], in [3], in experiment [5], in experiment [6], in experiment [7] and in experiment [18]. Also, the molecule was called inactive in [8], in [19], in experiment [11], in [12], in [13] and in experiment [17]. The molecule was classed as inactive in experiment [16].

As to `CCNP(=S)(OC)O/C(C)=C/C(=O)OC(C)C` (stereo not drawn), the molecule was classed as inactive in experiment [1], in experiment [2], in experiment [3], in experiment [5], in [6] and in experiment [8]. The result in experiment [19], in experiment [9], in experiment [11], in [14] and in [15] was inactive. For the same molecule, the AC50 in experiment [12] is 50 µM (active); in experiment [13] it was 13.6 µM (active); in experiment [16], 13.6 µM (active).

In the case of `CSC(=O)c1c(C(F)F)nc(C(F)(F)F)c(C(=O)SC)c1CC(C)C`, the AC50 in experiment [1] is 73.9 µM (active); in experiment [3], 67.7 µM (active); in [12] it was 4.51 µM (active); in [13] it was 81.5 µM (active); in experiment [16], 1.28 µM (active). The result in experiment [2], in experiment [5], in [6], in experiment [8], in experiment [19] and in experiment [9] was inactive. Besides, the outcome in experiment [10], in experiment [11], in experiment [14], in experiment [17] and in experiment [15] was inactive.

For `CC(C)NC(=O)N1CC(=O)N(c2cc(Cl)cc(Cl)c2)C1=O`, the molecule was classed as inactive in experiment [1], in experiment [2], in experiment [3], in experiment [5], in [6] and in [7]. For the same molecule, the molecule was classed as inactive in experiment [8], in [9], in [11], in experiment [12], in experiment [14] and in [17]. The call in experiment [15] was inactive. In addition, in [13], the AC50 was 4.87 µM (active).

(Values after PubChem BioAssay (EPA / NIEHS).)
